From PMC5540273 (PLoS ONE, 2017)

Columns and labels:
Conditions in all cases: concentration: 1 μM, replicates: in singlicate; n = 1
INSRR = tested on: INSRR
INSR = tested on: INSR
IRAK1 = tested on: IRAK1
IRAK3 = tested on: IRAK3
IRAK4 = tested on: IRAK4
ITK = tested on: ITK
[1] = tested on: JAK1(JH1domain-catalytic)
[2] = tested on: JAK1(JH2domain-pseudokinase)
[3] = tested on: JAK2(JH1domain-catalytic)
[4] = tested on: JAK3(JH1domain-catalytic)
JNK1 = tested on: T1, JNK1
T1 construct: gene MAPK8

JNK2 = tested on: T2, JNK2
T2 construct: gene MAPK9

JNK3 = tested on: T3, JNK3
T3 construct: gene MAPK10

KIT-autoinhibited = tested on: KIT-autoinhibited
KIT = tested on: KIT
LATS1 = tested on: LATS1
LATS2 = tested on: LATS2
LCK = tested on: LCK
LIMK1 = tested on: LIMK1
LIMK2 = tested on: LIMK2
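Further: KINOMEscan kinase panel screen.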

SMILES	%Inh (INSRR) [%]	%Inh (INSR) [%]	%Inh (IRAK1) [%]	%Inh (IRAK3) [%]	%Inh (IRAK4) [%]	%Inh (ITK) [%]	%Inh [1] [%]	%Inh [2] [%]	%Inh [3] [%]	%Inh [4] [%]	%Inh (JNK1) [%]	%Inh (JNK2) [%]	%Inh (JNK3) [%]	%Inh (KIT-autoinhibited) [%]	%Inh (KIT) [%]	%Inh (LATS1) [%]	%Inh (LATS2) [%]	%Inh (LCK) [%]	%Inh (LIMK1) [%]	%Inh (LIMK2) [%]
CS(=O)(=O)CCNCc1ccc(-c2ccc3ncnc(Nc4ccc(OCc5ccccc5)c(Cl)c4)c3c2)o1.Cl [GW574783]	24	7	0	12	0	0	9	0	14	0	18	4	0	0	10	0	11	30	0	1
CS(=O)(=O)CCNCc1nc(-c2ccc3ncnc(Nc4ccc(OCc5cccc(F)c5)c(Cl)c4)c3c2)cs1.Cl [GW583340]	0	1	0	0	5	0	24	0	0	0	0	0	0	0	7	0	9	5	0	3
c1ccc(-c2ccc3c(-c4ccnc(Nc5ccc6c(c5)OCCO6)n4)cnn3n2)cc1 [GW818941]	11	3	8	42	6	9	14	0	11	0	28	4	8	0	10	11	0	22	27	0
CNc1nccc(-c2c(-c3ccc(F)cc3)ncn2C2CCN(C)CC2)n1 [SB-222903]	0	5	0	0	0	5	24	5	5	0	0	69	43	0	0	2	0	0	0	0
O=C(Nc1n[nH]c2nc(-c3ccco3)c(Br)cc12)c1ccc(CN2CCCC2)cc1.O=C(O)[C@H](O)[C@@H](O)C(=O)O [SB-742352]	0	0	0	0	0	3	0	1	0	0	0	0	0	0	99.2	0	0	47	26	0
CCCc1ccc(S(=O)(=O)NC2CCN(c3ccnc(Nc4ccc(OC)cc4)n3)C2)cc1 (stereo not drawn) [GSK1379737]	0	0	39	0	24	14	34	0	73	0	20	21	0	0	37	0	0	16	0	100
Cl.c1ccc(Cn2ccc3cc(Nc4ncnc5ccccc45)ccc32)cc1 [GW275568]	0	12	0	0	0	12	18	10	100	0	0	23	16	0	41	0	22	41	8	15
Nc1nc(-c2ccccn2)c(-c2ccnc3ccccc23)s1 [GW548057]	0	0	33	0	0	5	28	5	22	0	0	19	1	3	11	0	23	10	0	9
COc1ccc(-c2oc3ncnc(N)c3c2-c2ccc(OC)cc2)cc1 [SB-589132]	0	0	56	15	58	19	25	31	1	19	30	10	0	29	49	100	0	54	24	8
